{"source": "PubChem BioAssay (NCATS)", "note": "Inconclusive results are not listed. The source made the active and inactive calls. Calls follow the shape of the dose curve; as a rule, active = well fitted cell-killing curve with a large enough effect; inconclusive = small, poorly fitted or top-dose-only effect, or effect the other way; inactive = flat fitted curve, though single readings scatter. Where a SMILES comes first, the peptide text is derived from it.", "data": [{"system": "JEG-3", "assay": "Primary qHTS to identify gynecologic anti-cancer compounds using libraries of approved drugs and bioactive compounds (AID 1345084); also: % is scaled to controls: 0 for no effect and ±100 for the full control effect; nearly all actives have a fitted effect of over 55% in size", "details": "Gynecologic cancer cell panel viability, ATPlite luminescence, 48 h; series mostly up to 57.5 µM; activity change, negative = cytotoxicity: at the top concentration", "in_short": "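Cells, 1,000 per well, plated 16 h, then exposed 48 h at 37 C to compounds. Viability by ATPlite luminescence after 15 min at room temperature.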", "values": [{"compound": "Nc1nc(CC(=O)Nc2ccc(CCNCC(O)c3ccccc3)cc2)cs1", "note": "(configuration not stated)", "activity change, negative = cytotoxicity": "-1.68% (inactive)"}, {"compound": "COc1ccc([C@@H]2N[C@H](C(=O)O)Cc3c2[nH]c2ccccc32)cc1CN1CCN(c2ccccc2F)CC1", "activity change, negative = cytotoxicity": "-9.16% (inactive)"}, {"compound": "CC1NC(=O)CNC(=O)C(C(C)C)NC(=O)C2CCCN2C(=O)C(C(C)C)NC(=O)C(Cc2c[nH]c3ccccc23)NC1=O", "note": "(configuration not stated) (cyclo(GAWVPV); configuration not given here)", "activity change, negative = cytotoxicity": "1.52% [at 25.3 µM] (inactive)"}, {"compound": "CC(C)(C)c1cc(CN2CCN(CC(O)c3ccc(Cl)cc3)CC2)cc(C(C)(C)C)c1O", "note": "(configuration not stated)", "activity change, negative = cytotoxicity": "3.53% (inactive)"}, {"compound": "CC[C@@H](c1ccc(F)c(F)c1)n1c(C(=O)OC)c(-c2ccno2)[nH]c1=S", "activity change, negative = cytotoxicity": "1.69% (inactive)"}, {"compound": "O=C(O)C[C@H]1CCC(=O)[C@@H]1C/C=C\\CCOC1OC(CO)C(O)C(O)C1O", "note": "(some centres not stated)", "activity change, negative = cytotoxicity": "10.7% [at 38.5 µM] (inactive)"}, {"compound": "N#Cc1ccc2[nH]c(O)c(-c3ccc(CN4CCOCC4)cn3)c2c1", "activity change, negative = cytotoxicity": "-0.218% (inactive)"}, {"compound": "C=Cc1cc(O)cc2nc(-c3ccc(O)c(F)c3)oc12", "activity change, negative = cytotoxicity": "-1.92% (inactive)"}, {"compound": "COc1ccc(C(OC2OC(CO)C(O)C(O)C2O)C(C)O)cc1", "note": "(configuration not stated)", "activity change, negative = cytotoxicity": "-5.31% [at 38.5 µM] (inactive)"}, {"compound": "CC1CCC2(C(=O)OC3OC(COC4OC(CO)C(O)C(O)C4O)C(O)C(O)C3O)CCC3(C)C(=CCC4C5(C)CCC(O)C(C)(C(=O)O)C5CCC43C)C2C1(C)O", "note": "(configuration not stated)", "activity change, negative = cytotoxicity": "10.5% [at 11.6 µM] (inactive)"}, {"compound": "C=CC1(C)CC2=CCC3C(C)(C(=O)O)CCCC3(C)C2CC1OC(C)=O", "note": "(configuration not stated)", "activity change, negative = cytotoxicity": "7.74% [at 38.5 µM] (inactive)"}, {"compound": "Cc1cc(Nc2ncc(Cl)c(Nc3ccccc3S(=O)(=O)C(C)C)n2)c(OC(C)C)cc1C1CCNCC1", "activity change, negative = cytotoxicity": "-4.03% (inactive)"}, {"compound": "CCn1c2ccccc2c2cc(CNC)ccc21", "Potency": "inactive"}, {"compound": "O=S(=O)(NC1CCNCC1)c1cc(S(=O)(=O)c2ccccc2)ccc1C(F)(F)F", "activity change, negative = cytotoxicity": "2.23% (inactive)"}, {"compound": "CC1CCC2(C(=O)OC3OC(CO)C(O)C(O)C3O)CCC3(C)C(=CCC4C5(C)CC(O)C(O)C(C)(C(=O)O)C5CCC43C)C2C1(C)O", "note": "(configuration not stated)", "activity change, negative = cytotoxicity": "-4.32% [at 25.3 µM] (inactive)"}, {"compound": "Cc1nnc(C(C)C)n1C1CC2CCC(C1)N2CC[C@H](NC(=O)C1CCC(F)(F)CC1)c1ccccc1", "note": "(some centres not stated)", "activity change, negative = cytotoxicity": "0.115% (inactive)"}, {"compound": "Cc1nn(C)c2c1C(c1ccc(C(F)(F)F)cc1)C(C#N)=C(N)O2", "note": "(configuration not stated)", "activity change, negative = cytotoxicity": "5.15% (inactive)"}, {"compound": "CC(=O)[C@@H]1CC[C@]2(C(=O)O)CC[C@]3(C)C(CCC4[C@@]5(C)CC[C@H](O)C(C)(C)C5CC[C@]43C)C12", "note": "(some centres not stated)", "activity change, negative = cytotoxicity": "10.2% [at 25.3 µM] (inactive)"}, {"compound": "COc1cc(/C=C/C(=O)OC(C)(C)C(OC2OC(CO)C(O)C(O)C2O)C(=O)OCc2ccc(OC3OC(CO)C(O)C(O)C3O)cc2)ccc1O", "note": "(configuration not stated)", "activity change, negative = cytotoxicity": "2.38% [at 25.3 µM] (inactive)"}, {"compound": "Cc1cn2c(N)c(Cl)cc(C(=O)NCC3CCN(CC(C)C)CC3)c2n1", "activity change, negative = cytotoxicity": "10.3% (inactive)"}, {"compound": "CC(C)=CCC[C@](C)(O[C@@H]1O[C@H](CO[C@@H]2OC[C@@H](O)[C@H](O)[C@H]2O)[C@@H](O)[C@H](O)[C@H]1O)[C@H]1CC[C@]2(C)[C@@H]1[C@H](O)C[C@@H]1[C@@]3(C)CC[C@H](O[C@@H]4O[C@H](CO)[C@@H](O)[C@H](O)[C@H]4O[C@@H]4O[C@H](CO)[C@@H](O)[C@H](O)[C@H]4O)C(C)(C)[C@@H]3CC[C@]12C", "activity change, negative = cytotoxicity": "12.2% [at 25.3 µM] (inactive)"}, {"compound": "COc1ccc2c(c1)OC[C@]1(O)c3cc4c(cc3O[C@H]21)OCO4", "activity change, negative = cytotoxicity": "-0.0813% [at 38.5 µM] (inactive)"}, {"compound": "COC1=CC(=O)O[C@@H](/C=C/c2ccccc2)[C@@H]1O", "activity change, negative = cytotoxicity": "6.46% (inactive)"}, {"compound": "CCOC(=O)N1CCC(NCCNC(=O)c2ccccc2C)CC1", "activity change, negative = cytotoxicity": "0.587% (inactive)"}, {"compound": "C=C[C@@]1(C)CC(=O)C2[C@](C)(O1)[C@@H](OC(C)=O)[C@@H](O)[C@H]1C(C)(C)CCC[C@]21C", "note": "(some centres not stated)", "activity change, negative = cytotoxicity": "7.71% [at 11.6 µM] (inactive)"}, {"compound": "O=C1N(CC2CCCCN2)CCN1c1ccccc1", "note": "(configuration not stated)", "activity change, negative = cytotoxicity": "-0.999% (inactive)"}, {"compound": "COc1cc(C(C)=O)ccc1O[C@@H]1O[C@H](CO[C@@H]2O[C@@H](C)[C@H](O)[C@@H](O)[C@H]2O)[C@@H](O)[C@H](O)[C@H]1O", "activity change, negative = cytotoxicity": "-4.73% [at 25.3 µM] (inactive)"}, {"compound": "COC(=O)[C@@]1(O)C=CC[C@@H]2[C@@]3(C)C[C@@H](c4ccoc4)OC(=O)[C@H]3CC[C@]21C", "activity change, negative = cytotoxicity": "-0.378% [at 38.5 µM] (inactive)"}, {"compound": "COc1ccc(C(=O)O[C@H]2CC(C)=CC[C@@]3(C)[C@@H](OC(C)=O)C[C@@](O)(C(C)C)[C@H]23)cc1", "activity change, negative = cytotoxicity": "15.9% [at 25.3 µM] (inactive)"}, {"compound": "CC1(C)CC(=O)N(CCCCN2CCN(c3ncccn3)CC2)C(=O)C1", "activity change, negative = cytotoxicity": "4.77% (inactive)"}, {"compound": "C=C1CC[C@H]2[C@@](C)(CCC(O)[C@@]2(C)CO)[C@@H]1C/C=C(/C(=O)O)C(O)CO", "note": "(some centres not stated)", "activity change, negative = cytotoxicity": "16.5% [at 38.5 µM] (inactive)"}, {"compound": "COc1cc(/C=C/C(=O)OC2CC(C)=C(C(=O)O)/C2=C/CO[C@@H]2O[C@H](CO)[C@@H](O)[C@H](O)[C@H]2O)ccc1O", "note": "(some centres not stated)", "activity change, negative = cytotoxicity": "-2.02% [at 25.3 µM] (inactive)"}, {"compound": "CC(=O)OCC1=C[C@H](O)[C@@H]2C(C(=O)O)=CO[C@@H](O[C@@H]3O[C@H](CO)[C@@H](O)[C@H](O)[C@H]3O)[C@H]12", "activity change, negative = cytotoxicity": "9.17% [at 25.3 µM] (inactive)"}, {"compound": "C=CC(C)(C)O[C@@H]1O[C@H](CO[C@@H]2OC[C@](O)(CO)[C@H]2O)[C@@H](O)[C@H](O)[C@H]1O", "activity change, negative = cytotoxicity": "15.2% [at 38.5 µM] (inactive)"}, {"compound": "COC(=O)[C@@H]1C2CC3c4[nH]c5ccccc5c4CCN3CC2CC[C@@H]1O", "note": "(some centres not stated)", "activity change, negative = cytotoxicity": "18.1% (inactive)"}, {"compound": "FC(F)(F)c1cc(C(F)(F)F)c2ccc3nc(-c4nnco4)cn3c2n1", "activity change, negative = cytotoxicity": "5.21% (inactive)"}, {"compound": "COC(=O)C1=COC(OC2OC(CO)C(O)C(O)C2O)C2C1CC(OC(=O)C(O)CC(=O)O)C2C", "note": "(configuration not stated)", "activity change, negative = cytotoxicity": "0.994% [at 25.3 µM] (inactive)"}]}]}
